Test results from PubChem BioAssay AID493066 (National Center for Advancing Translational Sciences (NCATS), 2011).
Results filed as inconclusive are left out. The source made the active and inactive calls. The call rests on the fitted dose curve; in most records, active means well fitted cell-killing curve with a large enough effect; inconclusive means small, poorly fitted or top-dose-only effect; inactive means flat fitted curve, though single readings scatter.

assay: HBEC Cell Viability Secondary Assay for qHTS Assay for Epigenetic Modulators; details: HBEC normal bronchial cells viability, ATP luminescence, 72 h; series mostly up to 46.1 µM; activity change, negative = viability loss: at the top concentration
From the text: NIH Molecular Libraries Screening Centers Network [MLSCN] NIH Chemical Genomics Center [NCGC] MLSCN Grant: 1 X01 MH079860-01 Assay Provider: Elisabeth D. Martinez, University of Texas SW Medical Center NCGC Assay Overview: This secondary assay characterizes selected actives identified in the qHTS of the Locus Derepression (LDR) assay (PubChem AID 1865). The LDR assay detects the derepression of a GFP reporter that is stably integrated in a region of the genome of murine c127i mammary cells that is presumably silenced. Compounds that cause derepression of the locus to express GFP are identified by enumerating GFP positive cells using a laser-scanning microplate cytometer. Selected LDR actives were assayed for killing of HBEC, a patient-derived normal bronchial epithelial line matched to HCC4017 (Pubchem AID XXX), a nonsmall cell lung carcinoma line from the same patient. The HBEC line assays the cytoxicity of test compounds on normal lung cells. Cell viability was measured using a luminescence-based detection reagent that measures cellular ATP levels.
NCGC Assay Protocol Summary HBEC cells were seeded at 125 cells/5 uL/well in white, solid bottom, 1536 well plates (Greiner). After 16-hour incubation at 37deg C and 5% CO2, 23 nL of compound were transferred into the assay plate via a pin tool. Plates were incubated 72 hours at 37deg C and 5% CO2, then 3.5 uL/well CellTiter-Glo(R) (Promega) detection reagent was added, plates were incubated at ambient temperature for 10 minutes and luminescence was measured by a ViewLux (Perkin Elmer) reader. For further details, see Johnson, RL, Huang, W, Jadhav, A, Austin, CP, Inglese, J, Martinez, ED (2008). A quantitative high-throughput screen identifies potential epigenetic modulators of gene expression. Anal Biochem 375: 237-48. […]

Row | SMILES | activity change, negative = viability loss | Potency
1 | COCCNC(=S)N/N=C(\C)c1ccccc1O | -4.12% (inactive) | 
2 | COc1ccc(NC(=O)CSc2nc3c(oc4ccccc43)c(=O)n2Cc2ccco2)cc1Cl |  | 7.05 µM (active)
3 | COc1ccc(C(=O)/C=C/Sc2nc3ccccc3o2)cc1 |  | 3.15 µM (active)
4 | CCC(=O)N1CCN(c2ccc(NC(=O)c3ccc([N+](=O)[O-])o3)cc2Cl)CC1 |  | 0.705 µM (active)
5 | COc1ccc2c(C)cc(SCC(=O)N(C)C3CCS(=O)(=O)C3)nc2c1 (stereo unspecified) | -9.91% (inactive) | 
6 | COc1ccccc1OCC(=O)N/N=C/C=C/c1ccc([N+](=O)[O-])o1 |  | 9.96 µM (active)
7 | CCOc1ccc(NC(=O)c2nc(S(=O)(=O)Cc3ccccc3F)ncc2Cl)cc1 |  | 2.23 µM (active)
8 | CN(C)S(=O)(=O)c1cccc(NC(=S)N/N=C/c2ccco2)c1 | 3.62% (inactive) | 
9 | CCCC(=O)N1CCN(c2ccc(NC(=O)c3ccc([N+](=O)[O-])o3)cc2Cl)CC1 |  | 0.705 µM (active)
10 | COc1nc(Nc2nc3ccccc3c(=O)[nH]2)nc2ccc(C)cc12 |  | 3.15 µM (active)
11 | CCN(CC)CCCNC(=O)CSc1c2c(nc3cc(Cl)ccc13)CCCC2 |  | 19.9 µM (active)
12 | C/C=C/c1ccc(OCC(=O)OCC(=O)NC2CC2)c(OC)c1 | -4.48% (inactive) | 
13 | O=C1C=C(Nc2ccc(Cl)cc2)C(=O)N1c1ccc(Cl)cc1 | -5.04% (inactive) | 
14 | CCc1nnc(NC(=O)c2cccc(C(=O)Nc3nnc(CC)s3)n2)s1 |  | 0.705 µM (active)
15 | COc1cccc(/C=N/Nc2nc(Nc3ccccc3)nc(-n3nc(C)cc3C)n2)c1O |  | 11.2 µM (active)
16 | NC(=S)N/N=C/c1ncc(C(F)(F)F)cc1Cl |  | 6.28 µM (active)

Row | SMILES | activity change, negative = viability loss | Potency
17 | Cc1ccc(C(C)C)c(OCc2ccc(C(=O)N/N=C/c3cccc(O)c3O)cc2)c1 |  | 14.1 µM (active)
18 | CCOn1c(=O)c[n+]([O-])c2ccccc21 | 3.63% (inactive) | 
19 | Cc1ccc(/C=[N+](\[O-])c2ccc(N(C)C)cc2)c2nsnc12 |  | 9.96 µM (active)
20 | COc1cccc(N2CCN(S(=O)(=O)c3ccc(-n4cnnn4)cc3)CC2)c1 | -18.1% (inactive) | 
21 | O=C(N/N=C/c1ccccn1)c1cc(-c2ccc(Cl)cc2)nc2ccccc12 |  | 7.05 µM (active)
22 | N=c1n(CC(=O)c2ccc([N+](=O)[O-])cc2)c2ccccc2n1Cc1ccccc1Cl |  | 11.2 µM (active)
23 | O=C(CSc1cccc[n+]1[O-])c1ccccc1Br | 11.3% (inactive) | 
24 | CC1=NN(c2nc3ccccc3[nH]2)C(=O)C1Cc1ccccc1 (stereo unspecified) |  | 7.05 µM (active)
25 | O=[N+]([O-])/C(C=Nc1ccccc1O)=C\Nc1ccccc1O |  | 28.1 µM (active)
26 | S=C(Nc1ccccc1)c1ccccn1 | -0.455% (inactive) | 
27 | CC1=C/C(=N\NC(=S)Nc2cccnc2)CC(C)(C)C1 |  | 9.96 µM (active)
28 | C(=N\Nc1nc(-c2ccccn2)nc2ccccc12)/c1ccccc1 |  | 3.15 µM (active)
29 | O=C(NN1C(=O)c2ccccc2NC1c1ccc([N+](=O)[O-])o1)c1ccc([N+](=O)[O-])cc1 (stereo unspecified) |  | 3.97 µM (active)
30 | COc1ccc2c(C)nc(Nc3nc(-c4ccccc4)cc(=O)[nH]3)nc2c1 |  | 8.88 µM (active)
31 | CCCCOC(=O)Cn1c2ccc(OC)cc2c2nc3ccccc3nc21 |  | 14.1 µM (active)
